# Reference: the supplement of paper PMC8728848
# The sample as a whole holds a higher share of the strongest signals than the screen did.
# What was measured:
# Experiment in all cases: glycan array binding signal (z-score within array); higher = stronger binding
# Settings in all cases: glycan notation: IUPAC condensed, linker removed
# [1] = molecular target: Fuc(a1-2)Gal(b1-3)GlcNAc(b1-3)[Fuc(a1-2)Gal(b1-3)GlcNAc(b1-6)]GalNAc
# Summary of the method: (§1)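 The binding signal is a Z-score computed within each array and averaged over linkers. Arrays of the same protein sequence at different concentrations or buffers were also averaged together. Data originate from 3228 arrays in the Consortium for Functional Glycomics database, kept only where the protein sequence was available.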
# [2] = molecular target: Fuc(a1-2)Gal(b1-3)[Fuc(a1-4)]GlcNAc(b1-3)[Gal(b1-4)GlcNAc(b1-6)]Gal(b1-4)Glc
# Summary of the method: as §1
# [3] = molecular target: Fuc(a1-2)Gal(b1-4)GlcNAc(b1-3)Gal(b1-4)GlcNAc(b1-3)Gal(b1-4)GlcNAc
# Summary of the method: as §1
# [4] = molecular target: Fuc(a1-2)Gal(b1-4)GlcNAc(b1-6)GalNAc
# Summary of the method: as §1
# [5] = molecular target: Fuc(a1-2)[Gal(a1-3)]Gal(b1-3)GlcNAc(b1-2)Man(a1-3)[Fuc(a1-2)[Gal(a1-3)]Gal(b1-3)GlcNAc(b1-2)Man(a1-6)]Man(b1-4)GlcNAc(b1-4)[Fuc(a1-6)]GlcNAc
# Summary of the method: as §1
# [6] = molecular target: Fuc(a1-2)[Gal(a1-3)]Gal(b1-3)GlcNAc(b1-6)GalNAc
# Summary of the method: as §1
# [7] = molecular target: Fuc(a1-2)[GalNAc(a1-3)]Gal(b1-3)GlcNAc(b1-3)GalNAc
# Summary of the method: as §1
# [8] = molecular target: Fuc(a1-3)[Gal(b1-4)]GlcNAc(b1-2)Man(a1-3)[Fuc(a1-3)[Gal(b1-4)]GlcNAc(b1-2)Man(a1-6)]Man(b1-4)GlcNAc(b1-4)GlcNAc
# Summary of the method: as §1
# [9] = molecular target: Gal(a1-3)Gal(b1-3)GlcNAc(b1-2)Man(a1-3)[Gal(a1-3)Gal(b1-3)GlcNAc(b1-2)Man(a1-6)]Man(b1-4)GlcNAc(b1-4)GlcNAc
# Summary of the method: as §1
# [10] = molecular target: Gal(a1-3)Gal(b1-3)[Fuc(a1-4)]GlcNAc(b1-2)Man(a1-3)[Gal(a1-3)Gal(b1-3)[Fuc(a1-4)]GlcNAc(b1-2)Man(a1-6)]Man(b1-4)GlcNAc(b1-4)GlcNAc
# Summary of the method: as §1
# Gal(b1-2)Gal = molecular target: Gal(b1-2)Gal
# Summary of the method: as §1
# Gal(b1-3)Gal = molecular target: Gal(b1-3)Gal
# Summary of the method: as §1
# [11] = molecular target: Gal(b1-3)GalNAc(a1-3)[Fuc(a1-2)]Gal(b1-4)GlcNAc
# Summary of the method: as §1
# [12] = molecular target: Gal(b1-3)GlcNAc(a1-6)Gal(b1-4)GlcNAc
# Summary of the method: as §1
# [13] = molecular target: Gal(b1-3)[Fuc(a1-4)]GlcNAc(b1-6)GalNAc
# Summary of the method: as §1
# [14] = molecular target: Gal(b1-3)[GlcNAc(b1-6)]GalNAc
# Summary of the method: as §1
# [15] = molecular target: Gal(b1-4)GlcNAc(b1-2)Man(a1-3)[Gal(b1-4)GlcNAc(b1-2)Man(a1-6)][GlcNAc(b1-4)]Man(b1-4)GlcNAc(b1-4)[Fuc(a1-6)]GlcNAc
# Summary of the method: as §1
# [16] = molecular target: Gal(b1-4)GlcNAc(b1-2)Man(a1-3)[GlcNAc(b1-2)Man(a1-6)]Man(b1-4)GlcNAc(b1-4)GlcNAc
# Summary of the method: as §1
# [17] = molecular target: Gal(b1-4)GlcNAc(b1-2)[Gal(b1-4)GlcNAc(b1-4)]Man(a1-3)[GlcNAc(b1-4)][Gal(b1-4)GlcNAc(b1-2)[Gal(b1-4)GlcNAc(b1-6)]Man(a1-6)]Man(b1-4)GlcNAc(b1-4)GlcNAc
# Summary of the method: as §1
# [18] = molecular target: Gal(b1-4)GlcNAc(b1-3)Gal(b1-3)GalNAc
# Summary of the method: as §1
# [19] = molecular target: Gal(b1-4)GlcNAc(b1-3)Gal(b1-4)GlcNAc(b1-2)[Gal(b1-4)GlcNAc(b1-3)Gal(b1-4)GlcNAc(b1-6)]Man(a1-6)[Gal(b1-4)GlcNAc(b1-3)Gal(b1-4)GlcNAc(b1-2)Man(a1-3)]Man(b1-4)GlcNAc(b1-4)[Fuc(a1-6)]GlcNAc
# Summary of the method: as §1
# [20] = molecular target: Gal(b1-4)GlcNAc(b1-3)Gal(b1-4)GlcNAc(b1-3)Gal(b1-4)GlcNAc(b1-2)Man(a1-3)[Gal(b1-4)GlcNAc(b1-3)Gal(b1-4)GlcNAc(b1-3)Gal(b1-4)GlcNAc(b1-2)Man(a1-6)]Man(b1-4)GlcNAc(b1-4)GlcNAc
# Summary of the method: as §1
# [21] = molecular target: Gal(b1-4)GlcNAc(b1-3)Gal(b1-4)GlcNAc(b1-3)Gal(b1-4)GlcNAc(b1-2)Man(a1-3)[Gal(b1-4)GlcNAc(b1-3)Gal(b1-4)GlcNAc(b1-3)Gal(b1-4)GlcNAc(b1-2)Man(a1-6)]Man(b1-4)GlcNAc(b1-4)[Fuc(a1-6)]GlcNAc
# Summary of the method: as §1
binder,measurement,setting,value
"AntigenI/IIC123 (Streptococcus mutans), C9E3B4 (protein) MASMTGGQQMGRIHFHYFKLAVQPQVNKEIRNNNDINIDRTLVAKQSVVKFQLKTADLPAGRDETTSFVLVDPLPSGYQFNPEATKAASPGFDVTYDNATNTVTFKATAATLATFNADLTKSVATIYPTVVGQVLNDGATYKNNFTLTVNDAYGIKSNVVRVTTPGKPNDPDNPNNNYIKPTKVNKNENGVVIDGKTVLAGSTNYYELTWDLDQYKNDRSSADTIQKGFYYVDDYPEEALELRQDLVKITDANGNEVTGVSVDNYTNLEAAPQEIRDVLSKAGIRPKGAFQIFRADNPREFYDTYVKTGIDLKIVSPMVVKKQMGQTGGSYENQAYQIDFGNGYASNIIINNVPKINPKKDVTLTLDPADTNNVDGQTIPLNTVFNYRLIGGIIPADHSEELFEYNFYDDYDQTGDHYTGQYKVFAKVDITFKDGSIIKSGAELTQYTTAEVDTAKGAITIKFKEAFLRSVSIDSAFQAESYIQMKRIAVGTFENTYINTVNGVTYSSLEHHHHHH",glycan array binding signal (z-score),[1],3.07
same,glycan array binding signal (z-score),[2],-0.704
same,glycan array binding signal (z-score),[3],-0.137
same,glycan array binding signal (z-score),[4],3.81
same,glycan array binding signal (z-score),[5],0.417
same,glycan array binding signal (z-score),[6],-1.42
same,glycan array binding signal (z-score),[7],2.85
same,glycan array binding signal (z-score),[8],-0.441
same,glycan array binding signal (z-score),[9],3.54
same,glycan array binding signal (z-score),[10],3.25
same,glycan array binding signal (z-score),Gal(b1-2)Gal,-0.762
same,glycan array binding signal (z-score),Gal(b1-3)Gal,-1.1
same,glycan array binding signal (z-score),[11],-0.841
same,glycan array binding signal (z-score),[12],-1.82
same,glycan array binding signal (z-score),[13],1.06
same,glycan array binding signal (z-score),[14],0.715
same,glycan array binding signal (z-score),[15],-1.3
same,glycan array binding signal (z-score),[16],-0.939
same,glycan array binding signal (z-score),[17],0.437
same,glycan array binding signal (z-score),[18],0.003
same,glycan array binding signal (z-score),[19],4.84
same,glycan array binding signal (z-score),[20],2.33
same,glycan array binding signal (z-score),[21],3.9
